Reference: PubChem BioAssay (EPA / NIEHS)
Records with an inconclusive call do not appear. Calls of active or inactive are those of the source. How the source made its calls: active means hit-call score of the fitted dose curve at least 0.9, where 1 is the maximum; inconclusive means response in the unintended direction; inactive means score below 0.9.

Columns and labels:
[1] = target: rat Opioid Receptor, Non-selective Binding, Oprm1 (gene 25601) (UniProt P33535); assay: NVS_GPCR_rOpiate_NonSelective: NovaScreen (NVS) G Protein-Coupled Receptor Assay for rat Opioid Receptor, Non-selective Binding (AID 2283318)
Chain of rat Opioid Receptor, Non-selective Binding, Oprm1 (gene 25601) (P33535 whole entry, looked up): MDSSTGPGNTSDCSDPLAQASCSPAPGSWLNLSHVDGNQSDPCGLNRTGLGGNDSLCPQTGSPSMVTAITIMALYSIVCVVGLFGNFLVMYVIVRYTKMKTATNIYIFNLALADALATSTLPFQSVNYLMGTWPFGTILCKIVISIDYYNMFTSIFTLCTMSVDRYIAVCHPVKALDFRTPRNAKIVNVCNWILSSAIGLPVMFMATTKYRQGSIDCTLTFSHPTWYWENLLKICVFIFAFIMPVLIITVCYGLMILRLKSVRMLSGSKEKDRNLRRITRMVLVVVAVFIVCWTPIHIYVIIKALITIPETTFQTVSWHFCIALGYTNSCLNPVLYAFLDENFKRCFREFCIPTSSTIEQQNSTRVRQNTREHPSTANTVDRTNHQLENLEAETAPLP
Summary of the method: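 Rat forebrain membranes, cell-free radioligand binding with filter-based scintillation counting, read 1.5 h after dosing. Primary screen in duplicate at 25 uM; actives retested in concentration series. Loss of signal versus DMSO baseline scored.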

NCBI gene 24521 = assay: NVS_IC_rKATPCh: NovaScreen (NVS) Ion Channel Assay for rat Potassium Channel, ATP-Sensitive (KATPCh) (AID 2283319)
Summary of the method: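 Rat cortical membranes; radioligand binding at ATP-sensitive K channel site, filter-based scintillation counting 2 h after dosing. Single-point duplicate screen at 25 uM, hits rerun in concentration-response up to 50 uM; loss of signal versus DMSO.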

[2] = target: human Serotonin, 5-Hydroxytryptamine Receptor 3 (5HT3), HTR3A (gene 3359) (UniProt P46098); assay: NVS_LGIC_h5HT3: NovaScreen (NVS) Ligand-Gated Ion Channel Assay for human Serotonin, 5-Hydroxytryptamine Receptor 3 (5HT3) (AID 2283325)
Chain of human Serotonin, 5-Hydroxytryptamine Receptor 3 (5HT3), HTR3A (gene 3359) (P46098 whole entry, looked up): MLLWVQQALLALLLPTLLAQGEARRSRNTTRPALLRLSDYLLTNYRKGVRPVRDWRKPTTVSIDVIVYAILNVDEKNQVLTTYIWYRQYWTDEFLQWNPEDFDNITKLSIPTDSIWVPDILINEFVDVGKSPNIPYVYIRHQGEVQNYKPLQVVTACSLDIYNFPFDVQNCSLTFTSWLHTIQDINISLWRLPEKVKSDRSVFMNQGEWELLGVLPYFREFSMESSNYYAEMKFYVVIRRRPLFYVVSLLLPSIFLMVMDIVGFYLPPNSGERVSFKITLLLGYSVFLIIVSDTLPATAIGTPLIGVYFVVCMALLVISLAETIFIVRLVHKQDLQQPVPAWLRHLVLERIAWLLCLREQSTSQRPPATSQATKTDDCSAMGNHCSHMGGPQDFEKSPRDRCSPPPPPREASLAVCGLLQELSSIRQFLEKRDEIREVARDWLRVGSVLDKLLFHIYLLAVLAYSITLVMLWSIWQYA
Summary of the method: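 Radioligand displacement binding to human 5-HT3 from HEK293 membranes, read by filter-based scintillation counting after 1 h. Screen at 25 uM in duplicate; chemicals passing threshold were retested in concentration-response up to 50 uM.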

[3] = target: Sodium channel protein type 1 subunit alpha (Rattus norvegicus) (UniProt P04774); assay: NVS_IC_rNaCh_site2: NovaScreen (NVS) Ion Channel Assay for rat Sodium Channel, Site 2 (NaCh) (AID 2283322);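 further: hit means loss of radioligand binding signal relative to DMSO so AC50 marks displacement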
Summary of the method: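 Membranes: rat forebrain. Format: competitive radioligand displacement, filter separation, scintillation readout, 1 h exposure. Primary screen in duplicate at 25 uM; actives retested in concentration series.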

[4] = target: Voltage-dependent N-type calcium channel subunit alpha-1B (Rattus norvegicus) (UniProt Q02294); assay: NVS_IC_rCaChN: NovaScreen (NVS) Ion Channel Assay for rat Calcium Channel, Type N (CaChN) (AID 2283317)
[5] = target: rat Vasopressin 1 Receptor (V1), Avpr1a (gene 25107) (UniProt P30560); assay: NVS_GPCR_rV1: NovaScreen (NVS) G Protein-Coupled Receptor Assay for rat Vasopressin 1 Receptor (V1) (AID 2283316)
Chain of rat Vasopressin 1 Receptor (V1), Avpr1a (gene 25107) (P30560 whole entry, looked up): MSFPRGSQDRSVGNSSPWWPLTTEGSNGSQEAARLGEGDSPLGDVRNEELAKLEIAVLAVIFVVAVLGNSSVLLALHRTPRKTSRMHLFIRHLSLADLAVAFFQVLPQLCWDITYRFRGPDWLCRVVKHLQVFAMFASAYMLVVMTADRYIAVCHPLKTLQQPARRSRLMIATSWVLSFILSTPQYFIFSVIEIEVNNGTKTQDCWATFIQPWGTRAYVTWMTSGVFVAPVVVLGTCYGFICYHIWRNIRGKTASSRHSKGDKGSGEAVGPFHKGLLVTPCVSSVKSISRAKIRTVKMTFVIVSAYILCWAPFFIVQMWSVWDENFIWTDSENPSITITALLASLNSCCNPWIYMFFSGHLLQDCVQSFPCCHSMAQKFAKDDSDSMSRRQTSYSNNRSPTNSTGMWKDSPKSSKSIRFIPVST
Method: NVS_GPCR_rV1 is a biochemical, single-readout assay that uses extracted gene-proteins from Rat liver membranes in a tissue-based cell-free assay. Measurements were taken 1.5 hours after chemical dosing in a 48-well plate.NVS_GPCR_rV1 is one of one assay component(s) measured or calculated from the NVS_GPCR_rV1 assay. It is designed to make measurements of radioligand binding, a form of binding reporter, as detected with scintillation counting signals by Filter-based radiodetection technology.Data from the assay component NVS_GPCR_rV1 was analyzed into 1 assay endpoint. This assay endpoint, NVS_GPCR_rV1, was analyzed in the positive analysis fitting direction relative to DMSO as the negative control and baseline of activity. Using a type of binding reporter, loss-of-signal activity can be used to understand changes in the binding as they relate to the gene Avpr1a. Furthermore, this assay endpoint can be referred to as a primary readout, because the performed assay has only produced 1 assay endpoint. To generalize the intended target to other relatable targets, this assay endpoint is annotated to the gpcr intended target family, where the subfamily is rhodopsin-like receptor.
Binding assays used specific radioligands (tritiated, iodinated) with non-radioactive competitive displacement ligands in agonist or antagonist protocols (as indicated) and various reference compounds and inhibitors to titrate specific binding to receptors and transporters. Most enzyme assays (CYPs, kinases, phosphatases, proteases, HDACs) used recombinant protein and specific substrates (fluorescence mostly, some colorimetric and radioactive) and inhibitors, followed by a biochemical separation of substrate and product. All assays for the biochemical HTS were initially run in duplicate at a single concentration (10 uM for CYP450 assays and 25 uM for all others). Assay-chemical combinations meeting a pre-defined threshold (e.g., 30% inhibition and other criteria defined below) were then run in singleton concentration-response format with maximum concentration of 20 uM for CYPs and 50 uM for all others. Each assay was run with positive and negative controls, and concurrent controls on every plate. The follow-up (secondary) screen tested active chemical-pairs in concentration series, as well as a few additional assays not tested in the primary screen, some selected negative inactives, and several cases re-run in the concentration series for confirmatory purposes.

[6] = NVS_IC_rCaDHPRCh_L: NovaScreen (NVS) Ion Channel Assay for rat Calcium Channel, Type L, Dihydropyridine Site (CaDHPRCh_L) (AID 2283320)
Summary of the method: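 Radioligand binding to dihydropyridine site on rat cortical membranes, filter-based scintillation counting, 1 h after dosing. Screened in duplicate at 25 uM; actives rerun in concentration-response up to 50 uM. Loss of signal versus DMSO baseline.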

[7] = target: rat Glutamate, AMPA Site (AMPA), Gria1 (gene 50592) (UniProt P19490); assay: NVS_LGIC_rAMPA: NovaScreen (NVS) Ligand-Gated Ion Channel Assay for rat Glutamate, AMPA Site (AMPA) (AID 2283324)
Chain of rat Glutamate, AMPA Site (AMPA), Gria1 (gene 50592) (P19490 whole entry, looked up): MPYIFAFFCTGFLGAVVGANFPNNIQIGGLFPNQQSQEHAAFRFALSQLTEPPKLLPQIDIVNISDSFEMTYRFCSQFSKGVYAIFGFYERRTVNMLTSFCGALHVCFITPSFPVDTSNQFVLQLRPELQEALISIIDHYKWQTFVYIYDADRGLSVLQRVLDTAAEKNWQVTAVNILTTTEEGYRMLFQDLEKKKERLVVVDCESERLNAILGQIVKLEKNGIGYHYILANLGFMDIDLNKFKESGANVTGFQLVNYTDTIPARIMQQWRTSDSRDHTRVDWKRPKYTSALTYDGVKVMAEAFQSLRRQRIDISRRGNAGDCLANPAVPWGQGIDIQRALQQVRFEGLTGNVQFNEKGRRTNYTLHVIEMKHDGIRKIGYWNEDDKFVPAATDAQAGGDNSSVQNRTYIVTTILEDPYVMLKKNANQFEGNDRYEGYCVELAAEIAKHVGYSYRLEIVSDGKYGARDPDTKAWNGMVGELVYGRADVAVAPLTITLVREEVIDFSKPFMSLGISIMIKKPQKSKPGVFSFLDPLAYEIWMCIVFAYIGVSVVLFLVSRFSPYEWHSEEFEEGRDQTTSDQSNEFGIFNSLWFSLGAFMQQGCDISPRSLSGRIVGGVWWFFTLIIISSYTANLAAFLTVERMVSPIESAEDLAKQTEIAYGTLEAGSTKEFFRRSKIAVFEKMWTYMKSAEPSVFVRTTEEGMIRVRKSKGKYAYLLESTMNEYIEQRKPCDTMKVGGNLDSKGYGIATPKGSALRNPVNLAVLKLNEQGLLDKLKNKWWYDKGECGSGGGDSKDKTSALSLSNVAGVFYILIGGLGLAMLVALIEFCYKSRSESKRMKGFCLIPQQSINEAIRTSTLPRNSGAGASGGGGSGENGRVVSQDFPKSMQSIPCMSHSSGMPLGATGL
Summary of the method: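 Rat forebrain membranes; radioligand binding read 1 h after dosing by filtration and scintillation counting. Duplicate single-point screen at 25 uM, then concentration-response to 50 uM for threshold hits (e.g. 30% inhibition); loss of signal vs DMSO.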

[8] = target: bovine Gamma-Aminobutyric Acid Type A Receptor BDZ, alpha 5 site (GABARa5), GABRA5 (gene 523515) (UniProt Q08E50); assay: NVS_LGIC_bGABARa5: NovaScreen (NVS) Ligand-Gated Ion Channel Assay for bovine Gamma-Aminobutyric Acid Type A Receptor BDZ, alpha 5 site (GABARa5) (AID 2283323)
Chain of bovine Gamma-Aminobutyric Acid Type A Receptor BDZ, alpha 5 site (GABARa5), GABRA5 (gene 523515) (Q08E50 whole entry, looked up): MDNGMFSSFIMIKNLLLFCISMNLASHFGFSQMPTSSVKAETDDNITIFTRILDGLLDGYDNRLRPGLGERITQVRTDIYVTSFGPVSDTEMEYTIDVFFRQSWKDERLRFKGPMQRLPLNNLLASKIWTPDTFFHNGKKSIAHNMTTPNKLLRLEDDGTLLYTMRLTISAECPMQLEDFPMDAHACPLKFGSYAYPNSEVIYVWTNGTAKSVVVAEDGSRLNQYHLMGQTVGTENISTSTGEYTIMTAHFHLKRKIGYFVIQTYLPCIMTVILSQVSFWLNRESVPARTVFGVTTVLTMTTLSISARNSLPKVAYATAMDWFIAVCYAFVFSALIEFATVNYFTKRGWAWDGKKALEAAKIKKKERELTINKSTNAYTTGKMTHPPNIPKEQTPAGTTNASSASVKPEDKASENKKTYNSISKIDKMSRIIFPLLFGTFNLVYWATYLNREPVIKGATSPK
Summary of the method: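 Radioligand competitive displacement binding on bovine hippocampal membranes, read 1 hr after dosing by filter-based scintillation counting. Primary screen at 25 uM in duplicate; actives (e.g. ≥30% inhibition) then run in concentration-response up to 50 uM.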

## CCOP(=S)(OCC)Oc1ccc2c(C)c(Cl)c(=O)oc2c1
[1]
  outcome: inactive

## CSc1nnc(C(C)(C)C)c(=O)n1N
NCBI gene 24521
  outcome: inactive
[2]
  outcome: inactive

## Nc1c(Cl)cc([N+](=O)[O-])cc1Cl
[3]
  outcome: inactive

## COP(=O)(OC)OC(Br)C(Cl)(Cl)Br (stereo not given)
NCBI gene 24521
  outcome: inactive

## COP(=O)(OC)C(O)C(Cl)(Cl)Cl (stereo not given)
[4]
  outcome: inactive

## CCc1cccc(C)c1N(C(=O)CCl)C(C)COC (stereo not given)
[1]
  AC50: 14.7 µM (active)

## COc1ccc(C(=CC(=O)N2CCOCC2)c2ccc(Cl)cc2)cc1OC
[5]
  AC50: 6.22 µM (active)
[1]
  outcome: inactive
NCBI gene 24521
  outcome: inactive
[6]
  outcome: inactive

## CCC(=O)Nc1ccc(Cl)c(Cl)c1
[3]
  outcome: inactive

## CCCOCC(=Nc1ccc(Cl)cc1C(F)(F)F)n1ccnc1
[1]
  AC50: 12.1 µM (active)
[6]
  outcome: inactive
[3]
  outcome: inactive

## CNC(=O)ON=C(SC)C(=O)N(C)C
NCBI gene 24521
  outcome: inactive

## CC(C1CC1)C(O)(Cn1cncn1)c1ccc(Cl)cc1 (stereo not given)
[3]
  outcome: inactive

## CN1COCN(Cc2cnc(Cl)s2)C1=N[N+](=O)[O-]
[6]
  outcome: inactive

## CON=C(C(=O)OC)c1ccccc1CON=C(C)c1cccc(C(F)(F)F)c1
[5]
  AC50: 11.1 µM (active)
[7]
  outcome: inactive

## CCCCSP(=O)(SCCCC)SCCCC
[4]
  outcome: inactive

## COc1cccc(C(=O)NN(C(=O)c2cc(C)cc(C)c2)C(C)(C)C)c1C
[5]
  AC50: 0.491 µM (active)

## CCCCOC(=O)c1ccccc1C(=O)O
[4]
  outcome: inactive
[8]
  outcome: inactive

## N#CSCSC#N
[5]
  AC50: 2.01 µM (active)
